Screening data from PubChem BioAssay.
Sampled rows, rich in hits. Any-hit rate of the full collection: about 3.6%.
TRHR enhancer-1: TRH receptor (human) allosteric enhancement; P34981; TRHR cells, fluo-8 calcium fluorescence, EC20 TRH enhancement; enhancement, % at 2 µM; hit rate 0.66% among 360,000; in the data active = enhancement above about 30%
Target sequence (P34981 whole entry, looked up): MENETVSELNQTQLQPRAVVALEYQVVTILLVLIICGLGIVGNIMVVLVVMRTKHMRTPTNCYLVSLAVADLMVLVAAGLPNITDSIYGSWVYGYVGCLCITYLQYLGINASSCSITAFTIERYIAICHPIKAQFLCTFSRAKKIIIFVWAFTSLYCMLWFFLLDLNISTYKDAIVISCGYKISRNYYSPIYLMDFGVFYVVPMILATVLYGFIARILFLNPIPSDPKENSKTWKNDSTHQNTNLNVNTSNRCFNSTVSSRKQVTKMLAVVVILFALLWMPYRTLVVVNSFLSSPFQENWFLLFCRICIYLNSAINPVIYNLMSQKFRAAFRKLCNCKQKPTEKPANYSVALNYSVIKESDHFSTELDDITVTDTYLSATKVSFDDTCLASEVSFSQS
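TRHR-expressing cells loaded with fluo-8 calcium dye were read kinetically (ex 480/em 530) during compound addition, then stimulated with an EC20 of TRH (10 nM final). Enhancement of the Gq-mediated intracellular calcium response was scored.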
TRHR agonist-1: activates the human TRH receptor; P34981; TRHR cells, calcium flux fluo-8, FDSS agonist mode; activation, % at 2 µM; hit rate 0.18% among 360,000; AID 493084; in the data active = activation above about 30%
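TRHR-expressing cells loaded with fluo-8 calcium dye; 23 nL library compound pin-transferred, kinetic FDSS fluorescence (Ex 480/Em 530) recorded about 180 s for agonist-induced calcium release, before a 10 nM TRH EC20 addition for potentiator mode.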
D1 antagonist: antagonists of human D1 dopamine receptor | P21728 | HEK293 TREx D1 cells, calcium flux, dopamine EC80; hits give low values | activity change, negative = inhibition, % at 10 µM | hit rate 3.2% among 360,000; in the data active = activity change below about -30%
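Using tetracycline-induced force-coupled D1 Hek293 cells and a calcium dye, signals were followed for 180 s after compound, then for 180 s after EC80 dopamine, to detect inhibitors.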
D1 agonist: human D1 receptor agonism; HEK293 T-REx D1 cells, calcium flux, agonist mode; activation, % at 2 µM; hit rate 1% among 360,000; in the data active = activation above about 30%
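Tetracycline-induced HEK293 TREx D1 cells, force-coupled to calcium signalling, were dye-loaded with a no-wash calcium kit. Compound was pin-added after a 10 s baseline. Fluorescence was read kinetically at 1 cycle/s for 180 s, with calcium rises flagged as agonism.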
D1 potentiator: potentiators of human D1 dopamine receptor; potentiation, % at 10 µM; HEK293 TREx D1 cells, calcium flux, dopamine EC20 potentiation; hit rate 0.036% among 360,000; in the data active = potentiation above about 30%
LDHA block: LDHA (human) enzyme inhibition; P00338; purified LDHA, NADH/diaphorase-resazurin fluorescence; hits give low values; activity change, % (values are at about 110 or 230 µM); hit rate 0.15% among 480,000; AID 1347041; in the data active = activity change below about -30%; inconclusive = mostly about -25% to -30%
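Human LDH5 at 2 nM final in Tris HCl pH 7.4 with 0.06 mM NADH and 0.2 mM pyruvate, reacted 5 minutes at room temperature. Remaining NADH coupled via diaphorase/resazurin; resorufin fluorescence read at 0 and 20 minutes, normalized to enzyme-free and DMSO wells.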
TRHR enhancer-2: human TRH receptor allosteric enhancement confirmation; shares compounds with TRHR enhancer-1; TRH receptor cell assay, enhancer confirmation qHTS; activity change, negative = inhibition, % at 46.1 µM; 970 tested, under 10 active; AID 493076;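 note: compound effect scored on response to added TRH at EC20 of 10 nM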
TRHR agonist-2: confirmation of human TRH receptor agonists; shares compounds with TRHR enhancer-1; TRHR-expressing cells, agonist activation read-out; Potency, µM (highest dose often 46.1 µM), actives largely listed as activators; hit rate 8% among 970; AID 493078; note: nearly all actives have a fitted effect of over 75% in size
A number is an active result; – = inactive; ? = inconclusive; · = no result shown; ! = a repeat was not active. Unless noted, calls come from the whole dose curve; as a rule, active = well fitted curve in the direction sought with a large enough effect; inconclusive = small, poorly fitted or top-dose-only effect, or another doubt; inactive = no such curve, though single readings can be large; an effect the other way counts as inactive or inconclusive.

SMILES	TRHR enhancer-1	TRHR agonist-1	D1 antagonist	D1 agonist	D1 potentiator	LDHA block	others
COc1ccc(CCNCc2cccc(Br)c2)cc1	·	·	·	·	·	–
CCc1ccc(C2SCC(=O)Nc3n[nH]c(C)c32)cc1 (stereo unspecified)	·	·	·	·	·	–
O=C1CSC(c2ccccc2OC2CCCC2)c2cn[nH]c2N1 (stereo unspecified)	·	·	·	·	·	–
COc1ccc(-n2c(-c3ccccc3Br)nc3ccccc3c2=O)cc1	48	–	–	–	–	–	TRHR enhancer-2=–;TRHR agonist-2=–
CN1CCN(c2ccc(S(C)(=O)=O)cc2[N+](=O)[O-])CC1	–	–	–	–	–	–
CC(Cc1ccccc1)NCc1ccccc1O (stereo unspecified)	–	–	–	–	–	–
CC(N)Cc1cn(Cc2ccccc2)c2ccccc12 (stereo unspecified)	–	–	–	47	–	–
CN1CCC(N(C)c2ncnc3scc(-c4ccc(Br)cc4)c23)CC1	·	·	·	·	·	–
O=C(Cn1cc(C(=O)c2ccccc2)c2ccccc21)NCc1ccco1	56	–	–	–	–	–	TRHR enhancer-2=–;TRHR agonist-2=–
Cc1nc(N2CCNCC2)c(C#N)c2c1CCCC2	·	·	·	·	·	–
Cn1c(O)c(/C=C/C=Nc2ccccc2)c(=O)n(C)c1=O	–	–	–	–	–	–
O=C(CN1CCCC1=O)Nc1ccccc1	–	–	-35.2	–	–	–
C[C@H]1CC[C@@H]2[C@@H](C)[C@H]3[C@H](C[C@H]4[C@@H]5CC=C6C[C@@H](O[C@@H]7O[C@H](CO)[C@H](O)[C@H](O[C@@H]8O[C@H](CO)[C@@H](O)[C@H](O)[C@H]8O)[C@H]7O[C@@H]7O[C@@H](C)[C@H](O)[C@@H](O)[C@H]7O)CC[C@]6(C)[C@H]5CC[C@]34C)N2C1	–	–	–	95.9	–	–
O=C1NC(=O)N(c2ccc3c(c2)OCO3)C(=O)/C1=C/c1cccs1	–	–	–	–	–	–
COc1cc2[nH]c(=O)n(-c3ccc(C)cc3)c(=O)c2cc1OC	–	–	-44!	–	–	–
O=C1NC(=O)N(c2ccc(Cl)cc2)C(=O)/C1=C\c1ccc(Sc2nc3ccccc3[nH]2)o1	–	–	–	–	–	-76
O=S(=O)(c1ccccc1)N1CCN2CCCC2C1 (stereo unspecified)	57	–	–	–	–	–	TRHR enhancer-2=–;TRHR agonist-2=–
COc1ccc(N=Cc2c(O)n(-c3ccc(C)cc3)c(=O)[nH]c2=O)cc1	51	–	–	–	–	–	TRHR enhancer-2=?;TRHR agonist-2=–
COc1cc(CCN)ccc1O	–	–	–	–	–	–
C=CCn1c(O)c(C=Nc2ccc(OC)cc2C)c(=O)[nH]c1=O	–	–	–	–	–	–	TRHR enhancer-2=–;TRHR agonist-2=–
CCCCn1c(O)c(/C=C/C=Nc2ccccc2)c(=O)[nH]c1=O	–	41	–	71	–	–	TRHR enhancer-2=–;TRHR agonist-2=16µM
COc1ccc(F)cc1C(=O)C1CCCN(Cc2ccc(O)cc2)C1 (stereo unspecified)	–	–	–	–	–	–
CCCCCSc1cc(OC)c(CCN)cc1OC	–	–	–	30.9	–	–
CN(Cc1ccsc1)C(=O)CCl	·	·	·	·	·	–
FC(F)(F)c1cccc(N2CCNCC2)c1	–	–	-31.9	–	–	·
SMILES	TRHR enhancer-1	TRHR agonist-1	D1 antagonist	D1 agonist	D1 potentiator	LDHA block	others
Cc1ccccc1-n1c(O)c(/C=N/Nc2nc3c(c(=O)n(C)c(=O)n3C)n2C)c(=O)[nH]c1=S	–	–	-59.5	–	–	–
COc1cc(CN2CCN(c3cc(C)ccc3C)CC2)ccc1O	–	–	-89	–	–	–
CCCCCCCSc1cc(OC)c(CCN(C)C)cc1OC	–	–	–	200.7	–	–
Cc1ccc(OCC(=O)N2CCN(Cc3cccnc3)CC2)cc1	–	–	–	–	–	-31.7
O=C(CSC(c1ccccc1)c1ccccc1)Nc1ccc2c(c1)OCCCO2	·	·	·	·	·	–
CN1C(=O)/C(=C/c2ccc(N3CCCCCC3)o2)C(=O)NC1=S	–	–	–	–	–	–
COCCCNC(=O)c1c(NC(=O)c2ccco2)n(Cc2ccccc2)c2nc3ccccc3nc12	–	–	–	–	–	–
CCN(CC)P(=O)(c1nccn1C)N(CC)CC	–	–	-37.1	–	–	–
CCNC(=O)[C@H]1O[C@@H](n2cnc3c(N)ncnc32)[C@H](O)[C@@H]1O	45	–	–	–	–	–	TRHR enhancer-2=?;TRHR agonist-2=–
CN1CC=C2C(C#N)=C(N)C(C#N)(C#N)C(c3ccncc3)C2C1 (stereo unspecified)	–	–	–	–	–	–	TRHR enhancer-2=–;TRHR agonist-2=?
CC(=O)Nc1ccccc1C(=O)OCC(=O)c1ccc2ccccc2c1	–	–	–	–	–	–
O=C1NC(=O)C(=Cc2ccc(Sc3ccccc3)o2)C(=O)N1	–	–	–	–	–	–
CC(NCc1ccco1)C(O)c1ccccc1 (stereo unspecified)	·	·	·	·	·	–
Cc1[nH]nc2c1C(c1ccccc1)SCC(=O)N2 (stereo unspecified)	·	·	·	·	·	–
CC(Cc1ccccc1)NCC(=O)Nc1cc(N(C)C)nc2ccccc12 (stereo unspecified)	–	–	-50.1	–	–	–
O=C1NC(=O)C(=Cc2cccc(OCCOc3ccccc3)c2)C(=O)N1	–	–	–	–	–	-31
CCNc1cc(N2CCN(C)CC2)ccc1[N+](=O)[O-]	–	–	–	–	–	–
Cc1ccc(OCC(=O)N2CCN(Cc3ccc(F)cc3)CC2)cc1	–	–	–	–	–	–
COC(=O)c1cc(C(O)(C(=O)OC)C(F)(F)F)c(/N=C/N(C)C)s1 (stereo unspecified)	39.3	–	–	–	–	–
CCC1c2cccn2-c2ccccc2CN1C(=O)Nc1cc(F)ccc1F (stereo unspecified)	·	·	·	·	·	–
CN1CCN(c2ccc(S(=O)(=O)C(F)(F)F)cc2[N+](=O)[O-])CC1	43	–	–	–	–	–	TRHR enhancer-2=–;TRHR agonist-2=–
Cc1cccc(-n2c(O)c(/C=N/Nc3nc4c(c(=O)n(C)c(=O)n4C)n3C)c(=O)[nH]c2=S)c1	–	–	–	–	–	–
COCCNC(=O)c1c(NC(=O)c2ccc(Br)o2)n(Cc2ccccc2)c2nc3ccccc3nc12	–	–	–	37	–	–
COc1ccccc1NC(=O)c1cn(C)c2ccccc12	·	·	·	·	·	–
